# Shown are actives, neighbours in structure and some others; about 3.8% of the full set was active somewhere.
# mIDH1 inhibitor: qHTS for Inhibitors of mutant isocitrate dehydrogenase 1 (IDH1): qHTS; Potency, µM (highest dose often 76.6 µM), for inactives: top-dose activity change, negative = inhibition, usual class: inhibitors; IDH1-R132H enzyme, NADPH consumption, diaphorase/resazurin fluorescence; 390,000 compounds, 0.093% hits; AID 602179, 2012; note: % is set by controls: 0 for no effect and ±100 for the full control effect; nearly all actives have a fitted effect of over 65% in size
# Target sequence (O75874 whole entry R132H, stated change not applied): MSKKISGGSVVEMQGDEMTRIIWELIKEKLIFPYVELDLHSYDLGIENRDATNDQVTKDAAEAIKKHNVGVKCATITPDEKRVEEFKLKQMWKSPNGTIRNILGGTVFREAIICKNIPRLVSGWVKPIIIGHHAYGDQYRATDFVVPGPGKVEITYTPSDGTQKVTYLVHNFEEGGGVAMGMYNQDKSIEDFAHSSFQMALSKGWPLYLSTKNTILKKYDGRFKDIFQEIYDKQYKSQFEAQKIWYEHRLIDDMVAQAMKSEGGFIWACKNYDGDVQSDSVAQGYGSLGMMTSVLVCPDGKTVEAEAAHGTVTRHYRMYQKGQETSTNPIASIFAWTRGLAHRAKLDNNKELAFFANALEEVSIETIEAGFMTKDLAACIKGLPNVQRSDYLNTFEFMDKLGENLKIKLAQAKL
#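 IDH1-R132H (0.5 ug/mL dispensed) in pH 7.5 Tris buffer was preincubated 30 min with compound, then given a substrate mix of 0.016 mM NADPH and 2 mM alpha-KG for 80 min at room temperature; remaining NADPH was read by diaphorase/resazurin fluorescence.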
# Nrf2 activator: qHTS of Nrf2 Activators | AID 624171, 2012 | AREc32 ARE-luciferase reporter (MCF7-derived line), luminescence, 24 h | 410,000 compounds, 0.31% hits | Potency, µM (doses to about 46.1 µM), inactives show top-dose activation, most hits filed as activators; note: % of control where 0% means no effect; nearly all actives have a fitted effect of over 65% in size
#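 Luciferase luminescence (Steady-Glo, 30 min at room temperature) served as the read-out of ARE activation in AREc32 cells treated with compounds for 24 hr at 37 deg C.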
# Nrf2 block: Nrf2 qHTS screen for inhibitors. AID 504444, 2011. A549 ARE-Fluc reporter, luciferase luminescence, 18-24 h. Potency, µM (titrated, usually from 46 µM), without a hit: top-dose activity change, negative = inhibition, actives largely listed as inhibitors. 360,000 compounds, 2.1% hits; note: % is set by controls: 0 for no effect and ±100 for the full control effect; nearly all actives have a fitted effect of over 60% in size
#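 A549 ARE_Fluc cells, 5000/well, 5% FBS OPTI-MEM; compounds in dose-response, 18-24 h at 37 °C/5% CO2; CellTiter-Fluor viability read (Ex 405/Em 525), then BugLite luciferase luminescence = Nrf2 activity.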
# A549 tox: Nrf2 qHTS screen for inhibitors: counterscreen for cytotoxicity | A549 ARE-Fluc cells, CellTiter-Fluor viability, 18-24 h | Potency, µM (series often up to 46 µM), without a hit: top-dose activity change, negative = cytotoxicity, hits mostly inhibitors | 390,000 compounds, 0.16% hits; note: % is set by controls: 0 for no effect and ±100 for the full control effect
#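 A549 ARE-Fluc cells in 5% FBS OPTI-MEM, 5000 cells/well, rested 2 h then exposed to compounds in concentration-response for 18-24 h at 37 °C. Viability by CellTiter-Fluor fluorescence (Ex 405/Em 525) after 30 min; luciferase luminescence (BugLite, 15 min, RT) read afterwards.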
# ELG1 DNA repair: qHTS screen for small molecules that inhibit ELG1-dependent DNA repair in human embryonic kidney (HEK293T) cells expressing luciferase-tagged ELG1 | AID 504467, 2011 | HEK293T ELG1-luciferase reporter, luminescence, 16 h; DNA damage induced by 5-fluorouridine | Potency, µM (titrated, usually from 46.1 µM), for the others: at the top dose activity change, negative = inhibition, hits mostly inhibitors | 330,000 compounds, 2.3% hits; note: % is set by controls: 0 for no effect and ±100 for the full control effect; nearly all actives have a fitted effect of over 55% in size
#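 HEK293T cells expressing luciferase-tagged ELG1 (2,000/well) received 5-Fluorouridine plus compound or DMSO for 16 hr at 37 °C. Luciferase was read by ONE-Glo luminescence after 30 min at room temperature.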
# The depositor's hits bear a star; ? = inconclusive; . = no result shown; [ ] = remark or other dose. Calls come from the whole dose curve; as a rule, active = well fitted curve in the direction sought with a large enough effect; inconclusive = small, poorly fitted or top-dose-only effect, or another doubt; inactive = no such curve, though single readings can be large; an effect the other way counts as inactive or inconclusive. Potency is the fitted concentration of half-maximal effect.
SMILES,mIDH1 inhibitor,Nrf2 activator,Nrf2 block,A549 tox,ELG1 DNA repair
Cc1ccc(NC(=O)CN2C(=O)C(c3ccc(F)cc3)=NC23CCCCC3)c(C)c1,.,5.3%,-26.7%,-9.8%,.
C[C@H](CO)N1C[C@H](C)[C@@H](CN(C)S(=O)(=O)c2cccs2)Oc2ccc(NS(=O)(=O)c3ccc(F)cc3)cc2C1=O,-3.7%,1.9%,-22.7%,-5.7%,6.51µM*
Cc1c(NC=C(C#N)C#N)c(=O)n(-c2ccccc2)n1C,-0.7%,2.4%,?,-9.2%,-11.9%
Cc1cccc(-c2nc(CSCC(=O)N3CCN(c4ccccc4)CC3)c(C)o2)c1,-2.4%,0.0%,23.1µM*,-10.1%,.
OCC[C@@H]1C[C@@H](O)[C@H](O)[C@@]2(Cc3ccccc3CCO2)O1,4.1%,-0.3%,9.8%,2.4%,8.2%
COc1ccc(C(=O)NC(C(=O)NCC2CCCO2)C(C)C)cc1 (stereo not drawn),-2.1%,-0.2%,3.5%,-2.1%,6.6%
Cc1ccc(S(=O)(=O)N2CCC(C(=O)Nc3ccc(S(=O)(=O)N4CCOCC4)cc3)CC2)cc1,5.4%,0.6%,?,-2.9%,.
Cc1ccc(C23CC4CC(CC(C(=O)NC(C)C(N)=O)(C4)C2)C3)cc1 (stereo not drawn),-0.4%,-1.1%,5.3%,0.0%,6.5%
CCOC(=O)C1CCCN(Cc2nc(N)nc(Nc3ccc(Cl)cc3)n2)C1 (stereo not drawn),-4.1%,0.2%,25.9µM*,-18.2%,?
COC(=O)c1ccc(NC(=O)CC2C(=O)N(c3ccccc3)C(=O)N2Cc2cccs2)cc1 (stereo not drawn),10.8%,5.1%,.,-1.1%,.
Cn1nc(-c2ccc(C(=O)Nc3ccc(F)cc3)cc2)c2ccccc2c1=O,2.7%,3.1%,18.4µM*,-4.1%,7.3µM*
COc1ccc(-c2cc(C(=O)Nc3cccc(S(=O)(=O)NCc4ccco4)c3)c3ccccc3n2)cc1OC,4.6%,3.1%,6.2%,-3.5%,5.17µM*
Nn1c(SCC(=O)NC2CCCCC2)nnc1-c1ccccc1F,0.2%,0.1%,4.0%,4.8%,?
O=C(CCc1nc2ccccc2c(=O)[nH]1)N1CCN(c2ccc(F)cc2)CC1,-7.7%,1.4%,16.4µM*,-0.2%,?
C=CC[C@@H](CC(=O)N(CCO)Cc1ccccc1)C(=O)N[C@@H](C)COC(=O)[C@@H](CC=C)CC(=O)OC(C)(C)C,14.9%,4.3%,?,1.2%,-2.8%
O=C(Nc1cccc(S(=O)(=O)NCc2ccco2)c1)c1cc(-c2ccc(F)cc2)nc2ccccc12,5.6%,5.8%,6.9%,-7.6%,14.6µM*
COc1ccccc1N1CCN(C(=O)c2ccc(S(=O)(=O)N3CCCCCC3)cc2)CC1,2.1%,-0.1%,-4.4%,1.0%,14.6µM*
COc1cccc(Cn2cc(C(=O)c3ccc(Cl)cc3)c(=O)c3ccccc32)c1,-14.8%,0.1%,?,-18.0%,.
COc1cccc(CN2CCN(CC(=O)Nc3ccccc3Cl)CC2)c1,0.2%,0.6%,-2.4%,5.0%,13µM*
CCCN1C=CC(=C2C(=O)c3ccccc3C2=O)C=C1,0.4%,-2.8%,3.26µM*,-24.6%,?
Cc1cccc(-n2ncc(C(=O)Nc3ccc4c(c3)OCO4)c2C2CCN(C(=O)OC(C)(C)C)CC2)c1,25.8%,3.3%,5.7%,0.1%,.
CC(Sc1nc2ccccc2c(=O)n1CC1CCCO1)C(=O)N(C)Cc1ccccc1 (stereo not drawn),4.4%,-0.2%,-13.6%,-13.4%,?
CC1CN(S(=O)(=O)c2cccc(C(=O)Nc3ccccc3N3CCCCC3)c2)CC(C)O1 (stereo not drawn),4.8%,0.2%,16.4µM*,?,-22.5%
CC1(C)CC(=O)C2=C(C1)NC(Nc1nc3ccccc3o1)=NC2c1cccc(F)c1 (stereo not drawn),.,.,3.5%,-1.0%,.
CN(C)CCCN1C(=O)c2cccc3c([N+](=O)[O-])ccc(c23)C1=O,17.9%,-3.7%,-20.4%,0.4%,13µM*
SMILES,mIDH1 inhibitor,Nrf2 activator,Nrf2 block,A549 tox,ELG1 DNA repair
COc1cc(-c2ccc3oc(-c4ccsc4)cc(=O)c3c2)cc(OC)c1OC,7.6%,-4.1%,?,-10.2%,16.4µM*
Cc1cc(C)c(Cn2c3ccccc3c3cnn(CC(=O)NCC(C)c4ccccc4)c(=O)c32)c(C)c1 (stereo not drawn),-14.7%,-0.1%,-23.0%,-9.5%,.
COc1ccc(-n2nc(C(=O)NCC(=O)NCCc3ccc(OC)c(OC)c3)c3ccccc3c2=O)cc1Cl,-3.0%,3.5%,-12.8%,-1.4%,6.51µM*
CCS(=O)(=O)N1CCC(c2nc(-c3ccc(C(F)(F)F)cc3)no2)CC1,4.2%,0.3%,?,-29.3%,6.31µM*
CN1c2ccccc2C(C)(C)C12C=Cc1cc(O)ccc1O2 (stereo not drawn),-3.9%,12.2%,20.6µM*,?,3.2%
COc1cc(C(=O)Nc2ccc(C(=O)c3cccs3)cc2)cc(OC)c1OC,3.1%,4.4%,20.6µM*,-21.4%,?
COc1cccc(S(=O)(=O)N2CCN(c3nc(-c4cccs4)nc4ccccc34)CC2)c1,.,.,?,-0.7%,.
COc1ccccc1/C=N/OCc1ccc(C#N)cc1,-0.6%,-0.5%,18.4µM*,-4.7%,12.3%
O=C(c1ccc2ccccc2c1)C1CCCN(S(=O)(=O)c2cccnc2)C1 (stereo not drawn),-0.6%,5.6%,20.6µM*,-12.7%,?
C[C@@H]1C(=O)N(S(=O)(=O)c2ccc([N+](=O)[O-])cc2)[C@H]1c1ccc(F)cc1,.,.,7.1%,1.7%,.
CCc1ccc(CNC(=O)C2Cc3cc(S(=O)(=O)N4CCCCCC4)ccc3N2C(C)=O)cc1 (stereo not drawn),8.0%,-0.9%,.,-5.2%,.
N/C(=N\OC(=O)/C=C/c1ccccc1Cl)c1cccnc1,5.9%,15.8µM*,?,-1.1%,?
CCn1c(/C=C/c2ccc(F)cc2)nc2ccccc2c1=O,-7.3%,21.9%,5.9%,6.5%,-25.9%
O=C(Nc1ccc(-c2nc3ccccc3[nH]2)cc1)c1ccco1,4.0%,0.7%,?,-15.9%,?
Cc1ccc(S(=O)(=O)NC(N)=NCCC[C@@H](N)C(=O)Nc2cc(C(F)(F)F)ccc2Cl)cc1,.,.,?,-27.4%,.
Cc1ccc2c(C)nc(Nc3nc(CSc4nnnn4-c4ccccc4)cc(=O)[nH]3)nc2c1,-2.4%,0.5%,?,0.0%[1.84 µM],8.2µM*
C=CCNC1=C(Cl)C(=O)c2ccccc2C1=O,-0.4%,?,16.4µM*,?,10.4%
CCOC(=O)C1=C(CN2CCN(c3ccccc3F)CC2)NC(=O)NC1c1ccc(OC)cc1 (stereo not drawn),0.0%,-0.3%,18.4µM*,-21.3%,.
C[C@H](CO)N1C[C@H](C)[C@@H](CN(C)S(=O)(=O)c2ccccc2)Oc2ccc(NS(=O)(=O)c3ccccc3)cc2C1=O,-4.9%,0.9%,-15.0%,1.9%,23.1µM*
